Consider eight compounds from PubChem BioAssay (NCI).

Among the test systems are NCI-H23 lung; NCI-H226 lung; NCI-H322M lung; HOP-62 NSCLC; NCI-H460 lung; HOP-92 NSCLC; NCI-H522 lung; A549/ATCC NSCLC; 786-0 renal; COLO 205 colon; DU-145 prostate; K-562 leukemia; MALME-3M melanoma; MDA-MB-231 breast; RXF 393 renal; SF-268 CNS; SF-295 CNS; SF-539 CNS; UACC-257 melanoma; M14 melanoma.
Common to all, as to assay: NCI-60 one-dose screen, 48 h (100 = growth as untreated, 0 = no growth, -100 = all killed)
Holding throughout (conditions): 10 µM unless noted

Structures are written as SMILES. About 83,000 compounds went through this panel and 20% of them were active in at least one assay; those are over-represented in the sample as a whole.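 Each cell line was grown in a 96-well plate and treated with one concentration of compound for 48 hours. Values below 10 were considered active.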 Unmarked numbers belong to inactive results. Calls of active or inactive are those of the source.

As for `O=[N+]([O-])CC(c1ccccc1F)c1c[nH]c2ccccc12` (stereo not given), the growth was 82.5% in the experiment on NCI-H23 lung; 81.9% with NCI-H226 lung; 96% in the experiment with NCI-H322M lung; 69% in the experiment with HOP-62 NSCLC; 94.8% in the experiment with NCI-H460 lung; 80.9% in the experiment with HOP-92 NSCLC. Besides, the growth with NCI-H522 lung is 23.2%; in the experiment on A549/ATCC NSCLC, 70%; in the experiment on 786-0 renal it was 87.7%; in the experiment on COLO 205 colon it was 80.4%; in the experiment on DU-145 prostate, 97.2%; in the experiment with K-562 leukemia, 17.9%. Moreover, the growth is 66.9% with MALME-3M melanoma; 56.5% in the experiment on MDA-MB-231 breast; 80% in the experiment with RXF 393 renal; 80.4% in the experiment on SF-268 CNS; 67.9% with SF-295 CNS; 76.3% in the experiment on SF-539 CNS. The growth with UACC-257 melanoma was 87.1%; in the experiment on M14 melanoma, 52.3%.
On to `CCOC(=O)CCN(CC(C)C)C(=S)Nc1ccccc1`, for which the growth in the experiment on NCI-H23 lung was 98.8%; with NCI-H226 lung, 107%; in the experiment on NCI-H322M lung, 107%; in the experiment with HOP-62 NSCLC it was 120%; with NCI-H460 lung it was 107%; in the experiment with HOP-92 NSCLC, 110%. Further, the growth with NCI-H522 lung was 101%; in the experiment on A549/ATCC NSCLC, 101%; in the experiment on 786-0 renal, 101%; in the experiment with COLO 205 colon, 113%; with DU-145 prostate, 108%; in the experiment with K-562 leukemia it was 103%. Further, the growth is 102% in the experiment with MALME-3M melanoma; 106% in the experiment with MDA-MB-231 breast; 122% in the experiment on RXF 393 renal; 104% with SF-268 CNS; 101% in the experiment on SF-295 CNS; 100% in the experiment on SF-539 CNS. Moreover, the figures for the growth with UACC-257 melanoma and in the experiment with M14 melanoma were 102% and 99%, respectively.
`COc1ccc(NC(=O)c2cc(NCc3cc(O)ccc3O)ccc2O)cc1`: the growth in the experiment on NCI-H23 lung is 90.4%; with NCI-H226 lung, 97%; with NCI-H322M lung, 91.1%; in the experiment with HOP-62 NSCLC, 101%; in the experiment on NCI-H460 lung, 87.2%; in the experiment on HOP-92 NSCLC, 106%. Also, the growth is -0.814% (active) in the experiment on NCI-H522 lung; 78.7% in the experiment with A549/ATCC NSCLC; 107% in the experiment with 786-0 renal; 113% in the experiment with COLO 205 colon; 97.4% in the experiment with DU-145 prostate; 73.1% with K-562 leukemia. Moreover, the growth with MALME-3M melanoma was 108%; in the experiment with MDA-MB-231 breast it was 79.1%; in the experiment with RXF 393 renal, 91.2%; with SF-268 CNS, 80.8%; in the experiment on SF-295 CNS, 115%; in the experiment with SF-539 CNS, 86.8%. The growth in the experiment on UACC-257 melanoma is 76.3%; in the experiment with M14 melanoma, 95.1%.
On to `O=[N+]([O-])c1ccc(NC(=S)N/N=C/c2cc3ccccc3n3nnnc23)cc1`, for which the growth is 30.1% in the experiment with NCI-H23 lung; 72% in the experiment with NCI-H226 lung; 51.9% with NCI-H322M lung; 49.3% in the experiment with HOP-62 NSCLC; 32.2% in the experiment with NCI-H460 lung; -5.68% (active) in the experiment on HOP-92 NSCLC. The growth is 35.4% in the experiment with NCI-H522 lung; 55.6% in the experiment with A549/ATCC NSCLC; 61.6% in the experiment on 786-0 renal; 96.9% in the experiment with COLO 205 colon; 64.1% with DU-145 prostate; 12.5% with K-562 leukemia. Further, the growth was 71.9% in the experiment with MALME-3M melanoma; 61.2% in the experiment with MDA-MB-231 breast; 30.1% in the experiment on RXF 393 renal; 38.3% with SF-268 CNS; 18.9% in the experiment with SF-295 CNS; 9.9% (active) with SF-539 CNS. The growth is 90.2% with UACC-257 melanoma and 75.5% with M14 melanoma.
As for `O=C1c2ccc3c4c(ccc(c24)C(=O)N1CCCNCc1ccccc1F)C(=O)N(CCCNCc1ccccc1F)C3=O`, the growth in the experiment with NCI-H23 lung was -53% (active); with NCI-H226 lung it was -51.9% (active); with NCI-H322M lung, -83.5% (active); in the experiment on HOP-62 NSCLC it was -29.7% (active); in the experiment on NCI-H460 lung, -55.2% (active); in the experiment on HOP-92 NSCLC, -14.2% (active). In addition, the growth was -92.5% (active) in the experiment on NCI-H522 lung; -91.2% (active) in the experiment on A549/ATCC NSCLC; -40.1% (active) with 786-0 renal; -46% (active) in the experiment on COLO 205 colon; -91.9% (active) in the experiment on DU-145 prostate; -28.2% (active) in the experiment on K-562 leukemia. Moreover, the growth is -72.2% (active) in the experiment with MALME-3M melanoma; -7.55% (active) in the experiment on MDA-MB-231 breast; -87.9% (active) in the experiment with RXF 393 renal; -65.1% (active) with SF-268 CNS; -67.7% (active) in the experiment with SF-295 CNS; -65.5% (active) in the experiment with SF-539 CNS. Moreover, the growth was -98.6% (active) with UACC-257 melanoma and -60.8% (active) in the experiment on M14 melanoma.
As to `COc1cc2c(c(OC)c1OC)CCC(c1cccc(NC(=O)c3cccc(Br)c3)c1)O2` (stereo not given), the growth was 95.1% with NCI-H23 lung; 93.7% with NCI-H226 lung; 98.5% with NCI-H322M lung; 99.8% with HOP-62 NSCLC; 100% in the experiment with NCI-H460 lung; 94% in the experiment on HOP-92 NSCLC. For the same compound, the growth in the experiment on NCI-H522 lung is 81%; with A549/ATCC NSCLC, 81.2%; in the experiment with 786-0 renal, 93.7%; in the experiment on COLO 205 colon it was 98.3%; in the experiment on DU-145 prostate, 91.9%; in the experiment on K-562 leukemia, 88%. In addition, the growth in the experiment with MALME-3M melanoma was 100%; with MDA-MB-231 breast, 92.6%; in the experiment with RXF 393 renal, 87.6%; in the experiment with SF-268 CNS it was 87.1%; with SF-295 CNS it was 92.5%; in the experiment on SF-539 CNS, 97.7%. Moreover, the growth in the experiment on UACC-257 melanoma is 81.6%; in the experiment with M14 melanoma it was 90.5%.
On to `COc1cc(C=O)ccc1OC1OC(COC(C)=O)C(OC(C)=O)C(OC(C)=O)C1OC(C)=O` (stereo not given), for which the growth in the experiment on NCI-H23 lung is 102%; in the experiment with NCI-H226 lung it was 93.8%; in the experiment on NCI-H322M lung, 120%; with HOP-62 NSCLC, 94%; in the experiment on NCI-H460 lung, 104%; in the experiment on HOP-92 NSCLC it was 88.7%. The growth in the experiment with NCI-H522 lung is 104%; in the experiment on A549/ATCC NSCLC, 94.8%; in the experiment with 786-0 renal, 105%; in the experiment on COLO 205 colon it was 98.7%; with DU-145 prostate it was 107%; with K-562 leukemia, 116%. Besides, the growth with MALME-3M melanoma was 102%; with MDA-MB-231 breast, 101%; with RXF 393 renal, 103%; with SF-268 CNS, 99.2%; in the experiment with SF-295 CNS, 102%; in the experiment on SF-539 CNS it was 96.7%. Further, the growth was 101% in the experiment on UACC-257 melanoma and 96.6% in the experiment on M14 melanoma.
In the case of `O=S(=O)(NCCNc1nccc(-c2c(-c3cccc(F)c3)nc3sccn23)n1)c1ccc(Br)cc1`, the growth with NCI-H23 lung was 72.6%; with NCI-H226 lung, 41.2%; in the experiment with NCI-H322M lung, 61%; in the experiment with HOP-62 NSCLC it was 83.3%; with NCI-H460 lung it was 27.8%; in the experiment on HOP-92 NSCLC it was 76.7%. Also, the growth in the experiment with NCI-H522 lung was 62.6%; in the experiment on A549/ATCC NSCLC it was 34.1%; with 786-0 renal, 50.6%; in the experiment with COLO 205 colon, 36.4%; in the experiment with DU-145 prostate it was 52.5%; in the experiment with K-562 leukemia, 38.7%. For the same compound, the growth in the experiment with MALME-3M melanoma was 71.1%; in the experiment with MDA-MB-231 breast, 69.7%; in the experiment on RXF 393 renal, 72.7%; in the experiment with SF-268 CNS, 53%; with SF-295 CNS, 58.7%; with SF-539 CNS, 76.4%. Also, the results for the growth in the experiment on UACC-257 melanoma and in the experiment with M14 melanoma were 82% and 52.3%, respectively.
